Screening data from PubChem.
A selection: hits, their analogues and other compounds. The true share with any hit is near 2.4%.
ABHD5 PLIN5 PPI – blocks binding of human ABHD5 to perilipin-5; Q00G26+Q8WTS1; Split G. princeps luciferase complementation, luminescence, 4 h; inhibition, % at 4 µM; actives 0.78% (n = 360,000);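 active means inhibition above the mean inhibition across every tested compound plus 3 SD, cut at about 22% in these data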;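 further: 0% = DMSO only wells and the 100% control is not disclosed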
m5-HT2A agonist – agonists of mouse serotonin 5-HT2A receptor (HTR2A); P35363; CHO-K1 mHTR2A beta-arrestin complementation, luminescence; percent of 30 µM serotonin response; activation, % at 7.6 µM; actives 0.66% (n = 360,000); AID 624169;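 active means activation above a run cutoff, the mean activation of all tested compounds plus 3 SD, cut at about 14% in these data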;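 further: 0% = plate median of compound wells and 100% = 30 µM serotonin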
NOD2 RIPK2 PPI – inhibitors of human NOD2-RIPK2 interaction; CHO BLA complementation NOD2-RIPK2, CCF4 ratio; inhibition, % at 4.98 µM; actives 0.38% (n = 360,000); AID 624267; in the data active means inhibition above about 21%;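 further: 0% = vehicle only and 100% = reference blocker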
CRFBP-R2 block – CRF-BP/CRF-R2 complex antagonism; actives 0.59% (n = 350,000); inhibition, % at 11.8 µM; AID 588475; HEK293 CRF-R2/CRF-BP, CRF-induced calcium fluorescence;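 active means inhibition of the ligand-induced calcium signal above about 50% at the single tested concentration, limit read from the data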
TLR4-MyD88 BLA – TLR4-MyD88 interaction inhibition in cells; HeLa CL3-4 TLR4/MyD88 BLA complementation, FRET ratio; AID 861; O00206+Q99836; actives 0.18% (n = 200,000); inhibition, % at 8.4 µM; in the data active means inhibition above about 25%;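 further: 0% = vehicle and 100% = reference inhibitor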
Target sequence (O00206 whole entry, looked up): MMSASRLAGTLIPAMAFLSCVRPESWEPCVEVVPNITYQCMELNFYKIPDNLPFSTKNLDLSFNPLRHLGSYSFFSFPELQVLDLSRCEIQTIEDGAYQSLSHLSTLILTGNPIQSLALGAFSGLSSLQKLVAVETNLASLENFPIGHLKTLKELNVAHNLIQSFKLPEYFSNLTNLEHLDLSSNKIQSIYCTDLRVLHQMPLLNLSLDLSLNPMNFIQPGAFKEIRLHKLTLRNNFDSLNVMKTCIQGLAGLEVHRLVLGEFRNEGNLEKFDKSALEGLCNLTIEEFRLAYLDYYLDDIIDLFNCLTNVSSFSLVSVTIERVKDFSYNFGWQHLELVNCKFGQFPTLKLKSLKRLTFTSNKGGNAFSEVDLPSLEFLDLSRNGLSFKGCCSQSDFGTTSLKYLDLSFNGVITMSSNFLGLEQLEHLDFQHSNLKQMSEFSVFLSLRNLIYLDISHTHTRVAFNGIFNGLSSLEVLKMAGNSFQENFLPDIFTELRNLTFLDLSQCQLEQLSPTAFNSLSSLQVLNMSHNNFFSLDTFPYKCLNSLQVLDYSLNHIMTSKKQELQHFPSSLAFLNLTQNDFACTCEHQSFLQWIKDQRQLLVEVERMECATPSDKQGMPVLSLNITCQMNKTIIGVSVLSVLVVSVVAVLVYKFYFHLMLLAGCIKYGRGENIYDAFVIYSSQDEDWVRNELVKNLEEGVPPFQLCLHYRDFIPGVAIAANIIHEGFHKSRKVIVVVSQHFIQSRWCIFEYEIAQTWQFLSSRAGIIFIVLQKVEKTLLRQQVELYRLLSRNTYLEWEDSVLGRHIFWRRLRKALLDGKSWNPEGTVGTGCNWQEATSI
Target sequence (Q99836 whole entry, looked up): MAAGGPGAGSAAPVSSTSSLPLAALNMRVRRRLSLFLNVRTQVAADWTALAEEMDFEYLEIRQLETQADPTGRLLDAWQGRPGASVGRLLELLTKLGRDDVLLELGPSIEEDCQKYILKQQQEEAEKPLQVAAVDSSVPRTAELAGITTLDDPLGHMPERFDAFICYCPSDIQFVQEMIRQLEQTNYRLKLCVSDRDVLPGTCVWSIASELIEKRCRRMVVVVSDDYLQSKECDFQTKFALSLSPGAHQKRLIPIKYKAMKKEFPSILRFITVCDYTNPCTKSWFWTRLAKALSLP
TLR9-MyD88 inh – blocks human TLR9 binding to MyD88. CHO BLA complementation TLR9-MyD88, CCF4 FRET ratio. AID 504734. actives 0.21% (n = 340,000). inhibition, % at 4.98 µM. Q9NR96+Q99836;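 active means inhibition above the mean over all tested compounds plus 3 SD, cut at about 21% in these data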;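 further: 0% = DMSO only wells and 100% = clavulanate BLA inhibitor control wells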
MOR ag counter – OPRM1 agonism in mouse HTR2A counterscreen | shares compounds with m5-HT2A agonist | U2OS OPRM1 beta-arrestin PathHunter, luminescence; DMSO 0%, DAMGO 9.3 µM 100% | activation, % at 9.3 µM | actives 5.3% (n = 2,300);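 active means mean activation above the mean of DMSO-only wells plus 3 SD, cut at about 0.5% in these data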
m5-HT2A ag conf – confirmation of mouse HTR2A serotonin receptor agonists; actives 19% (n = 2,300); CHO-K1 PathHunter beta-arrestin recruitment, luminescence; DMSO 0%, 30 µM serotonin 100%; shares compounds with m5-HT2A agonist; activation, % at 7.6 µM;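 active means mean activation across triplicates above the hit threshold derived in the original primary screen, cut at about 15% in these data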
NOD2 RIPK2 conf – confirmation of human NOD2-RIPK2 interaction inhibitors | shares compounds with NOD2 RIPK2 PPI | CHO cells, NOD2-RIPK2 BLA complementation, CCF4 FRET | inhibition, % at 4.98 µM | actives 70% (n = 1,200) | AID 624370;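 active means mean inhibition across replicates above a set limit taken from the earlier primary screen, cut at about 21% in these data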;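 further: 0% = DMSO-only wells and the high end = clavulanate BLA-blocked wells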
NOD2 BLA counter – counter-screen for NOD2-RIPK2 interaction inhibitors: BLA reporter. shares compounds with NOD2 RIPK2 PPI. CHO BLA reporter, CCF4 FRET ratio, counterscreen. inhibition, % at 4.98 µM. actives 57% (n = 1,200);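 active means mean inhibition above the low-control mean inhibition plus three low-control SD, cut at about 11% in these data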;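 further: 0% = DMSO only wells and 100% = clavulanate high control wells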
Active calls of the source: *.

Screening CCCCC(c1nnnn1CC1CCCO1)N1CCN(c2nc3ccccc3s2)CC1 (stereo not given) returned ABHD5 PLIN5 PPI -1, m5-HT2A agonist 16*, NOD2 RIPK2 PPI 0, CRFBP-R2 block 24, TLR4-MyD88 BLA -13, TLR9-MyD88 inh 1, MOR ag counter -1 and m5-HT2A ag conf 9.
`O=C(NC1CCCCC1)C(c1ccncc1)n1c(=O)c(-c2cc3ccccc3[nH]2)nc2ccccc21` (stereo not given) gave ABHD5 PLIN5 PPI 1, m5-HT2A agonist 16*, NOD2 RIPK2 PPI 53*, MOR ag counter 0, m5-HT2A ag conf 5, NOD2 RIPK2 conf 48* and NOD2 BLA counter 68*.
For CCCCCNC(=O)C(c1ccncc1)n1c(=O)c(-c2ccccc2)nc2ccccc21 (stereo not given) the results were ABHD5 PLIN5 PPI 1, m5-HT2A agonist 0 and NOD2 RIPK2 PPI 9.
Screening O=C(c1ccccc1)c1sc(Nc2ccc3c(c2)OCO3)nc1-c1ccccc1 returned ABHD5 PLIN5 PPI -1, m5-HT2A agonist -2, NOD2 RIPK2 PPI 21*, NOD2 RIPK2 conf 20 and NOD2 BLA counter 26*.
`COCCC(=O)N1CCc2ccc(NC(=O)c3ccc(C(F)(F)F)cc3)cc2C1` gave ABHD5 PLIN5 PPI -7, m5-HT2A agonist 32*, NOD2 RIPK2 PPI -10, CRFBP-R2 block 2, TLR9-MyD88 inh -8, MOR ag counter 1.2* and m5-HT2A ag conf 1.
`O=C(NCC(=O)N(c1cccnc1)C(C(=O)NCc1ccco1)c1ccccc1)c1ccco1` (stereo not given) gave ABHD5 PLIN5 PPI 4, m5-HT2A agonist 15*, NOD2 RIPK2 PPI 12, CRFBP-R2 block -13, TLR4-MyD88 BLA -2, TLR9-MyD88 inh 0, MOR ag counter 0 and m5-HT2A ag conf 10.
O=C(Nc1ccccc1)Nc1nnc(SCc2ccc(Cl)cc2)s1 was read as ABHD5 PLIN5 PPI -4, m5-HT2A agonist 17*, NOD2 RIPK2 PPI -3, CRFBP-R2 block 11, TLR4-MyD88 BLA -5, TLR9-MyD88 inh -1, MOR ag counter 0 and m5-HT2A ag conf -1.
Cc1ccc(NC(=O)c2ccc(OC(=O)c3ccco3)cc2)cc1 was read as ABHD5 PLIN5 PPI 4, m5-HT2A agonist 18*, NOD2 RIPK2 PPI -3, CRFBP-R2 block 19, TLR4-MyD88 BLA -5, TLR9-MyD88 inh 0, MOR ag counter 0 and m5-HT2A ag conf 2.
`CCc1nc2c(OCC(=O)c3ccc(F)cc3)cccn2c1N(C)C(=O)C(C)C` gave ABHD5 PLIN5 PPI -2, m5-HT2A agonist 24*, NOD2 RIPK2 PPI -5, MOR ag counter 0 and m5-HT2A ag conf -5.
CCOC(=O)CNS(=O)(=O)c1cc(-c2nnc(Nc3ccc4c(c3)OCO4)c3ccccc23)ccc1C was read as ABHD5 PLIN5 PPI -6, m5-HT2A agonist 17*, NOD2 RIPK2 PPI -13, CRFBP-R2 block -12, TLR4-MyD88 BLA -7, TLR9-MyD88 inh -1, MOR ag counter -1 and m5-HT2A ag conf 8.
CCc1ccc(CN(C)CC(O)COc2cccc3ccccc23)cc1 (stereo not given) was read as ABHD5 PLIN5 PPI 7, m5-HT2A agonist -9, NOD2 RIPK2 PPI 8, CRFBP-R2 block -21 and TLR9-MyD88 inh -10.
For c1ccc(Cn2ncc3c(N4CCN(c5ccccc5)CC4)ncnc32)cc1 the results were ABHD5 PLIN5 PPI -10, m5-HT2A agonist -3 and NOD2 RIPK2 PPI -12.
`CC(=O)Nc1ccc2sn(-c3ccccc3)c(=O)c2c1` gave ABHD5 PLIN5 PPI 85*, m5-HT2A agonist 1, NOD2 RIPK2 PPI 30*, CRFBP-R2 block 12, TLR9-MyD88 inh 5, NOD2 RIPK2 conf 22* and NOD2 BLA counter -4.
COc1ccc(C(=O)OCn2nnc3ccccc3c2=O)cc1[N+](=O)[O-] was read as ABHD5 PLIN5 PPI -6, m5-HT2A agonist 2, NOD2 RIPK2 PPI -9, CRFBP-R2 block 0, TLR4-MyD88 BLA 6 and TLR9-MyD88 inh -9.
CC(C)(C)n1nnnc1C(c1cc2ccccc2o1)N1CCOCC1 (stereo not given) was read as ABHD5 PLIN5 PPI -2, m5-HT2A agonist 7 and NOD2 RIPK2 PPI -11.
For CC1CC2(CC(CN(C3CCCCC3)C3CCCCC3)OC2=O)C(=O)O1 (stereo not given) the results were ABHD5 PLIN5 PPI 0, m5-HT2A agonist -6 and NOD2 RIPK2 PPI -2.
For N#Cc1ccc(C(=O)N2CCCCC2c2cc(C(=O)Nc3ccc4c(c3)OCO4)no2)cc1 (stereo not given) the results were ABHD5 PLIN5 PPI 1, m5-HT2A agonist -4 and NOD2 RIPK2 PPI 1.
Screening COc1cc(F)ccc1-c1csc(C(O)(c2ccccc2)C(F)(F)F)n1 (stereo not given) returned ABHD5 PLIN5 PPI -10, m5-HT2A agonist 5 and NOD2 RIPK2 PPI -3.
Screening Cc1cccc(/C(N)=N/OC(=O)c2ccncc2)c1 returned ABHD5 PLIN5 PPI -2, m5-HT2A agonist 25*, NOD2 RIPK2 PPI -7, CRFBP-R2 block 12, TLR9-MyD88 inh -10, MOR ag counter 0.6* and m5-HT2A ag conf 1.
Screening CCN1CCN(C(=S)Nc2cccc([N+](=O)[O-])c2)CC1 returned ABHD5 PLIN5 PPI 1, m5-HT2A agonist 26*, NOD2 RIPK2 PPI 2, CRFBP-R2 block -13, TLR4-MyD88 BLA -9, TLR9-MyD88 inh 8, MOR ag counter 0 and m5-HT2A ag conf -1.
CCC(C(=O)NCc1ccccc1)n1c(-c2cccs2)nc2ccccc21 (stereo not given) was read as ABHD5 PLIN5 PPI -8, m5-HT2A agonist -3 and NOD2 RIPK2 PPI -3.
Screening CC(C)(C)NC(=O)C(c1cc2ccccc2o1)n1c(=O)c(-c2cc3ccccc3[nH]2)nc2ccccc21 (stereo not given) returned ABHD5 PLIN5 PPI -3, m5-HT2A agonist 31*, NOD2 RIPK2 PPI 50*, MOR ag counter 0, m5-HT2A ag conf 2, NOD2 RIPK2 conf 46* and NOD2 BLA counter 70*.
